As a reminder, the inhibition is the change of the read-out against control, counted positive when it falls.

Where “and” joins values, the source holds several entries; their conditions need not be identical. Equal entries are not always repeated. Hit rate of the full screen: of about 220,000 compounds, about 910 (0.41%) were called active.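 How the source made its calls: active means primary inhibition above the hit cutoff, then over 50% inhibition at one or more dose response concentrations (cut at about 23% in these data, passing the limit was not always enough); inconclusive means conflicting primary data, or primary hits not chosen for dose response; inactive means low primary inhibition, or under 50% at every dose.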 Shown is part of a subset that was picked to be rich in actives. Entries with a potency or affinity are not part of this list.

The text below walks through data of PubChem BioAssay AID1445 (SRMLSC, 2008).

Aminopeptidase N (Plasmodium falciparum (isolate 3D7)), sequence (O96935 whole entry, looked up): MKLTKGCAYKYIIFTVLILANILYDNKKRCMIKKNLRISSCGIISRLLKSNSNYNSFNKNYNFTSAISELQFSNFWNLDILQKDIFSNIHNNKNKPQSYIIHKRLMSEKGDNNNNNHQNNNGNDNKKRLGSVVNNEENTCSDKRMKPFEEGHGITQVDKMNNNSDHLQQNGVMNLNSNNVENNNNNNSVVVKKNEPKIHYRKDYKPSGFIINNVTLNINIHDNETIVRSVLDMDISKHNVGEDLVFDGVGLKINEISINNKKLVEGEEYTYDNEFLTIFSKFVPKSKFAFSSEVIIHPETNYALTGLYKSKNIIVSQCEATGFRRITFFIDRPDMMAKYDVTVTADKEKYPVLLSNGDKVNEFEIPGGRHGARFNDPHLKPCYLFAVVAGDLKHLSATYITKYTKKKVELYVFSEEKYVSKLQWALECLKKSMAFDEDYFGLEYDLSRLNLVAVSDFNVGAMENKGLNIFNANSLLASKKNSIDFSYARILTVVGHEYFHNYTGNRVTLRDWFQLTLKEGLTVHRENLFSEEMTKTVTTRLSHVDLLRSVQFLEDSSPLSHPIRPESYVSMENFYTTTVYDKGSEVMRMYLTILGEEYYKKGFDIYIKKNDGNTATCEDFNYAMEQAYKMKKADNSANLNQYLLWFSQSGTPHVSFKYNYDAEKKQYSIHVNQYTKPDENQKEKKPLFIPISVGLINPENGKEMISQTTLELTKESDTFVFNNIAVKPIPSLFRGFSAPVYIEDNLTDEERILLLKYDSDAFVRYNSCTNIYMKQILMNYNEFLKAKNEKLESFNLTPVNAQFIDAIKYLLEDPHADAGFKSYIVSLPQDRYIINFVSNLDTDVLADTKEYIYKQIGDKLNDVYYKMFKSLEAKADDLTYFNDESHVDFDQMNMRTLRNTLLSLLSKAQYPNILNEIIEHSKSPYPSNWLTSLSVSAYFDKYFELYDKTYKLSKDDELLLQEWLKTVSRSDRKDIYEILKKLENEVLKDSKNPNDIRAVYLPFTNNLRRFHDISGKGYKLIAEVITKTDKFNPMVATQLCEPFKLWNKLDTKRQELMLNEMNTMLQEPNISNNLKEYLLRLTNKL

This assay has as its target Aminopeptidase N (Plasmodium falciparum (isolate 3D7)) (UniProt O96935). Nature of the assay: malaria alanyl aminopeptidase activity blockers – biochemical, fluorogenic H-Leu-NHMec substrate, 1536-well (AID 1445).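 Further: plate controls were DMSO full reaction for no effect and no enzyme background for full effect.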 As to conditions: recombinant M1AAP, H-Leu-NHMec fluorogenic kinetic assay; at 30 µM, hits give high values unless noted.
As to `Cc1ccc(S(=O)(=O)c2c(C)nn(-c3ccccc3)c2OC(=O)c2ccco2)cc1`, the inhibition is 6.34% (inactive).

Consider `CCn1nnnc1NCc1ccc(N2CCCC2)cc1`, for which the inhibition is 5.58% (inactive).

`COc1ccc(CCN=C(N)NS(=O)(=O)c2ccccc2)cc1OC`: the inhibition is 0.37% (inactive).

Turning to `CCOc1cc(N2CCOCC2)c(OCC)cc1NC(=O)c1ccc(S(C)(=O)=O)cc1`, the inhibition is 9.02% (inactive).

With `CCOc1ccc(OCC)c(NC(=O)CN2CCC(NC(=O)c3cccc(F)c3)CC2)c1`, the inhibition is 8.37% (inactive).

Regarding `CC1(C)OC(=O)C(=NNc2ccccc2[N+](=O)[O-])C(=O)O1`, the inhibition is 9.4% (inactive).

For `CC(=O)c1ccc(OC(C)C)c(CSc2nc(O)cc(=O)[nH]2)c1`, the inhibition was 36.7% (inactive).

As for `CCc1nnc(NC(=O)CSc2nnc(CNc3cccc(C)c3)n2-c2ccccc2)s1`, the inhibition is 0.64% (inactive).

Regarding `O=C(O)c1cc(-c2ccco2)nc2cc3ccccc3cc12`, the inhibition was 15.5% (inactive).

For `COc1ccc(NC(=O)CSc2ncn[nH]2)c([N+](=O)[O-])c1`, the inhibition is -0.25% (inactive).

`CNC(=S)N/N=C(\C)c1ccc2c(c1)OCO2`: the inhibition was 6.47% (inactive).

For the molecule `c1ccc(Nc2nc(N3CCCCC3)nc(N3CCCCC3)n2)cc1`, the inhibition was 2.1% (inactive).

With `Cn1cc(/C=N/NC(=O)c2cc3cc(Br)ccc3o2)c2ccccc21`, the inhibition is 4.78% (inactive).

`COc1ccc(C2C(C(=O)OCC(=O)N3CCCCC3)CCC(=O)N2c2ccc(OC)cc2)cc1` (stereo unspecified): the inhibition was 0.13% (inactive).

Take `COc1cccc(CNC(=O)C2CCN(S(=O)(=O)c3cccs3)CC2)c1`: the inhibition was 10.2% (inactive).

With `CC(/C=N/NC(=O)Cn1cnc2c1c(=O)n(C)c(=O)n2C)=C\c1ccco1`, the inhibition was 5.25% (inactive).

For the molecule `Cc1[nH]nc2c1C(c1ccc(-c3ccc(Cl)cc3)o1)C(C#N)=C(N)O2` (stereo unspecified), the inhibition was -0.1% (inactive).

On to `Cc1nnc(SCC(=O)Nc2cccc(C(F)(F)F)c2)[nH]c1=O`, for which the inhibition is 3.06% (inactive).

Turning to `Cc1cccc(Nc2c(-c3ccc(N4CCOCC4)cc3)nc3ncccn23)c1`, the inhibition was 1.09% (inactive).

As for `O=C(CSCc1ccccc1)N1CCN(c2cccc(C(F)(F)F)c2)CC1`, the inhibition is 6.51% (inactive).

Regarding `COc1ccc(C2CCCN2C(=S)Nc2ccccc2C)cc1OC` (stereo unspecified), the inhibition is -1.92% (inactive).

For the molecule `CCC(C)NC(=O)CSc1nc2ccsc2c(=O)n1NC(=O)c1ccccc1` (stereo unspecified), the inhibition is 15.2% (inactive).

`CN(C)C1=NC(=O)/C(=C\c2ccccc2)S1`: the inhibition was 3.5% (inactive).

With `COc1ccc2cc(C(=O)C3CCCN(C(=O)CSc4nnc(C)o4)C3)ccc2c1` (stereo unspecified), the inhibition is 12.3% (inactive).

As for `O=C(N/N=C/c1ccccn1)c1cc(-c2ccccc2)nc2ccccc12`, the inhibition was -10.8% (inactive).

Turning to `CCc1cc2c(CN3CCN(CCO)CC3)cc(=O)oc2cc1O`, the inhibition is 11.5% (inactive).

On to `O=C(O)CC/C(=N\Nc1ccc([N+](=O)[O-])cc1)c1ccccc1`, for which the inhibition is 7.87% (inactive).

As for `CC(C)(C)NC(=O)CSc1nnc(SCC(=O)NC(C)(C)C)s1`, the inhibition was 1.09% (inactive).

`CCCn1c(-c2ccc[nH]c2=O)nc2ccccc21`: the inhibition is 4.86% (inactive).

Take `Cc1ccc(S(=O)(=O)Nc2nc3n(n2)C(c2ccc(Cl)cc2)CC(=O)N3)cc1` (stereo unspecified): the inhibition was 4.26% (inactive).

For `O=C(Nc1ccc(N2CCCCCC2)cc1)c1ccccc1Cl`, the inhibition was -5.82% (inactive).

Take `O=C(NCc1ccc(Cl)cc1)C1CCN(S(=O)(=O)c2ccccc2)CC1`: the inhibition was 11.8% (inactive).

Regarding `O=C1CN2C(=Nc3ccc(Br)cc3C2c2ccccc2)CCN1` (stereo unspecified), the inhibition is 3.13% (inactive).

Consider `CC(C)CCOCC(=O)Oc1ccccc1C(=O)O`, for which the inhibition was -2.22% (inactive).

As for `Cc1ccc(S(=O)(=O)c2c(N)n(Cc3ccco3)c3nc4ccccc4nc23)cc1`, the inhibition is 24.7% (active).

In the case of `O=C(Nc1ccc2snnc2c1)N1CCSCC1`, the inhibition is 6.62% (inactive).

With `Cc1cc2nc(N=C(N)N)nc(C)c2cc1C`, the inhibition is 9.31% (inactive).

As for `CC1=CN2C(=N)/C(=C/c3ccc(C)o3)C(=O)N=C2S1`, the inhibition was 20.6% (inactive).

For the molecule `Cc1ccc(NC(=O)Nc2ccc(F)cc2F)c(OC(F)F)c1`, the inhibition was -3.74% (inactive).

For `CN(C)CCCNc1ncnc2scc(-c3ccccc3)c12`, the inhibition was -12.9% (inactive).

For the molecule `CCc1nnc(NC(=O)c2ccc3ccccc3n2)s1`, the inhibition is 18.2% (inactive).

As for `Cc1cc(C(=O)COC(=O)C2=NNC(=O)CC2)c(C)n1CCc1ccccc1`, the inhibition is 5.78% (inactive).

As to `CSc1ccc(-c2nnn(CC(=O)NCc3ccccc3)n2)cc1`, the inhibition was -1.85% (inactive).

On to `Cn1c(=O)c2c(nc(SCCN3CCOCC3)n2Cc2ccccc2)n(C)c1=O`, for which the inhibition was 7.6% (inactive).

As to `CCc1cc2c(-n3nc(C)cc3C)ncnc2s1`, the inhibition is 4.83% (inactive).

On to `Clc1cccc(NC2=NCCC2)c1`, for which the inhibition is 0.77% (inactive).

For `CCOC(=O)C1(CCOc2ccccc2)CCN(Cc2cccc3nonc23)CC1`, the inhibition was 11.9% (inactive).

For the molecule `CC(C)CCNC(=O)NC(=O)COC(=O)C1=COCCO1`, the inhibition is -7.85% (inactive).

Turning to `CCSc1nc(-c2ccccc2)c(C#N)c(=O)[nH]1`, the inhibition is -8.26% (inactive).

In the case of `COc1ccccc1C(=O)Oc1cc(N)n(S(=O)(=O)c2ccccc2)n1`, the inhibition was 11.1% (inactive).

Turning to `O=C(Cc1ccccc1)NS(=O)(=O)c1ccc(N=NN2CCOCC2)cc1`, the inhibition is 12.9% (inactive).

In the case of `COc1ccc(-n2c(=S)[nH]c3cc(C(=O)NCc4ccco4)ccc3c2=O)cc1OC`, the inhibition is 7.75% (inactive) and 12.6% (inactive).

In the case of `COCCCNc1ccc([N+](=O)[O-])cc1C(=O)Nc1cccc(C)n1`, the inhibition was 2.01% (inactive).

Turning to `Cc1c(Cl)cccc1NC(=S)NCCc1ccccn1`, the inhibition was 20.7% (inactive).

Consider `COCCNC(=O)c1cc2oc3ccccc3c2n1C`, for which the inhibition was 15% (inactive).

For the molecule `CC(=O)Nc1ccc(-c2nnc(SCC(=O)Nc3ccc4c(c3)oc3ccccc34)n2C)cc1`, the inhibition was 8.23% (inactive).

For the molecule `NS(=O)(=O)c1ccc(-c2ccc(/C=N/NC(=O)c3ccc([N+](=O)[O-])cc3)o2)cc1`, the inhibition is 2.02% (inactive).

`COc1ccccc1NS(=O)(=O)c1ccc(Cl)c(NC(=O)CN2C(=O)c3ccccc3C2=O)c1`: the inhibition was 11.8% (inactive).

As to `O=C(CCC(=O)Nc1ccc(Br)cc1)N/N=C/c1cc([N+](=O)[O-])ccc1O`, the inhibition was 13.8% (inactive).

`CSc1nc(-c2ccccc2)c(C#N)c(=O)[nH]1`: the inhibition is 2.21% (inactive).

In the case of `Cc1cccc(N2CCN(C(=O)CC(NC(=O)c3ccccc3)c3ccccc3)CC2C)c1` (stereo unspecified), the inhibition is -5.51% (inactive).

For `N#C/C(=C/c1ccc(F)cc1)S(=O)(=O)c1ccccc1`, the inhibition is -4.5% (inactive).

Turning to `CCOC(=O)N1CCN(C(=O)C(=O)NNC(=O)COc2ccc(Cl)c(C)c2)CC1`, the inhibition is 3.22% (inactive).

As for `COc1cccc(C(=O)Nc2cc(C(=O)NCCc3ccccc3)ccc2Cl)c1`, the inhibition was 24.9% (active).

Turning to `O=C(NCCc1ccccc1)c1ccncc1`, the inhibition was -0.47% (inactive).

For the molecule `COc1ccc(C2=NOC(C(=O)Nc3cc(C)on3)C2)cc1OC` (stereo unspecified), the inhibition is 9.84% (inactive).

As to `Cc1cc(NC(=O)CSc2nnc(-c3ccncc3)n2-c2ccccc2)no1`, the inhibition is 10.6% (inactive).

As to `CC(CN1CCCCC1)OC(=O)C1c2ccccc2Oc2ccccc21` (stereo unspecified), the inhibition is 1.62% (inactive).

With `O=C(O)c1c2c(nc3ccc(S(=O)(=O)N4CCC(C(=O)N5CCCCC5)CC4)cc13)CCCC2`, the inhibition was 4.87% (inactive).

For the molecule `CCC(O)(CC)C(=O)N/N=C/c1cc(Br)cc(Br)c1O`, the inhibition was 30.1% (inactive).

In the case of `O=C(COC(=O)c1cccc(C(=O)OCC(=O)NCc2ccc(F)cc2)n1)NCc1ccc(F)cc1`, the inhibition was 5.21% (inactive).

With `Cc1ccc(OCC(=O)Nc2ccc(N3CCN(C(=O)c4ccc(C)cc4)CC3)cc2)cc1`, the inhibition was -2.61% (inactive).

With `O=C(O)CCC(=O)N1N=C(c2ccc(Br)cc2)CC1c1cccs1` (stereo unspecified), the inhibition was 7.55% (inactive).

As to `c1ccc(C2=Nn3c(nnc3-c3ccco3)SC2)cc1`, the inhibition was 7.07% (inactive).

`CC(=O)CSc1nc(-c2cccs2)c(C#N)c(=O)[nH]1`: the inhibition was 7.78% (inactive).

For `O=C(O)c1ccc(-c2ccc(/C=C3\NC(=O)N(Cc4ccc(Cl)cc4)C3=O)o2)cc1`, the inhibition was 6.4% (inactive).

On to `C=CCn1c(COc2ccc(Cl)cc2)nnc1SCC(=O)N/N=C/c1ccccc1`, for which the inhibition is 0.22% (inactive).

Take `O=C(CCc1nc(-c2ccccc2F)no1)NCc1ccco1`: the inhibition is 8.13% (inactive).

As to `CC(C(=O)NC1C(=O)N2C(C(=O)O)=C(CSc3nnnn3C)CSC12)n1cc(Cl)cn1` (stereo unspecified), the inhibition is 6.59% (inactive).

Take `CC1CCCC(C)N1NC(=O)c1cccc(S(=O)(=O)N2CCc3ccccc32)c1` (stereo unspecified): the inhibition is 1.3% (inactive).

As for `CCN(CC(N)=O)S(=O)(=O)c1ccc(F)cc1`, the inhibition was 2.95% (inactive).

For the molecule `O=C(Nc1ccc(O)cc1)c1ccc2c(c1)C(=O)N(Cc1ccco1)C2=O`, the inhibition is 3.19% (inactive).

Regarding `CNC(=O)c1cc2c(ccc3ccccc32)o1`, the inhibition was 3.24% (inactive).

For `COc1ccc(CCNC(=O)COC(=O)c2ccc(N3CCCC3=O)cc2)cc1`, the inhibition is -2.72% (inactive).

Turning to `COC(=O)C(=Nc1ccccc1)/C(C(=O)C(=O)N(C)c1ccccc1)=C(\O)c1ccccc1`, the inhibition was 16.3% (inactive).

For the molecule `CCOC(=O)c1ccc(C(=O)OCC)nc1`, the inhibition was -0.25% (inactive).

`Cc1cc(NS(=O)(=O)c2ccc(NC(=O)C(C)N3C(=O)c4ccccc4C3=O)cc2)nc(C)n1` (stereo unspecified): the inhibition is 2.55% (inactive).

As to `Cc1ccccc1CS(=O)(=O)Cc1ccc(C(=O)NCc2ccccn2)o1`, the inhibition is 11.9% (inactive).

On to `CCOC(=O)c1ccc(NC(=O)CSc2nc3ncccc3[nH]2)cc1`, for which the inhibition is 15.1% (inactive).

`O=C(Nc1ccccc1C(=O)NC(Cc1c[nH]c2ccccc12)C(=O)O)c1ccco1` (stereo unspecified): the inhibition is 7.54% (inactive).

For the molecule `CCOC(=O)C(Cc1c[nH]c2ccccc12)NC(=O)c1ccco1` (stereo unspecified), the inhibition is -3.49% (inactive).

For the molecule `COc1ccc(Br)cc1/C=N/NC(=O)c1cc(Br)ccc1O`, the inhibition was 9.13% (inactive).

Consider `CC1CCN(Cc2c(O)ccc3c(=O)c(-c4nc5ccccc5s4)c(N)oc23)CC1`, for which the inhibition is 2.55% (inactive).

With `COc1cccc(NC(=O)Cc2nnc(SCCOc3ccccc3)n2C)c1`, the inhibition was 8.03% (inactive).

`O=c1[nH]c2ccc(NS(=O)(=O)c3ccc(Cl)cc3)cc2[nH]1`: the inhibition is 7.26% (inactive).

In the case of `O=C(N/N=C/c1cccc([N+](=O)[O-])c1)c1cc(-c2ccc3c4c(cccc24)CC3)n[nH]1`, the inhibition is 6.89% (inactive).
